Records with an inconclusive call do not appear. Some structures have more than one record in an assay (separate samples or runs), and their calls can disagree. The source made the active and inactive calls. Rule for the calls, unless noted: active = hit-call score of the fitted dose curve at least 0.9, where 1 is the maximum; inactive = score below 0.9.
Key:
[1] = CCTE_Simmons_MITO_inhib_resp_rate: CCTE's HepG2 Seahorse XF Respirometric Screening Assay at Inhibited Respiratory State [full ETC block], Simmons Lab (AID 2284006); details: actives raise or lower the signal
Procedure, shortened: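 This endpoint is the respiration rate remaining after rotenone/antimycin A block, in HepG2 cells on a Seahorse XF96. Chemicals spanned 125 nM–100 uM final, in three biological replicates. OCR was read every 6 minutes for 72 minutes and compared with DMSO vehicle.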

[2] = CCTE_Simmons_MITO_viability: CellTiter-Glo Viability Assessment for CCTE's HepG2 Seahorse XF Respirometric Screening Assay [post-hoc], Simmons Lab (AID 2284007; active = hit-call score of the fitted dose curve at least 0.9, where 1 is the maximum)
Procedure, shortened: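 Luciferase-coupled ATP read-out after the Seahorse run: HepG2 cells treated 90 minutes with test chemical, 7-point series of 125 nM–100 uM final, in triplicate biological runs. Vehicle DMSO; dichlone as positive control over 8 concentrations.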

[3] = CCTE_Shafer_MEA_acute_spike_number: CCTE's Neural Acute Assay for Total Number of Spikes, Shafer Lab (AID 2284008);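 for AC50: curve fitted for decrease in spike count so AC50 reflects inhibitors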
Procedure, shortened: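 Total spike count from 40 min recordings before and during compound exposure (0.03-40 uM), given as per-well percent change. Cortical cultures from rat, DIV 13 or 15, 37 C; adaptive detection threshold 8x rms noise.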

[4] = CCTE_Shafer_MEA_acute_firing_rate_mean: CCTE's Neural Acute Assay for Mean Firing Rate, Shafer Lab (AID 2284009);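 note: analyzed for loss of signal so actives lower firing rate relative to DMSO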
Procedure, shortened: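 Spontaneous spiking of primary rat cortical networks, DIV 13/15, 37 C. Compound 0.03-40 uM, n ≥3 wells; 40 min baseline vs 40 min treated. Endpoint fitted in loss-of-signal direction against DMSO.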

[5] = CCTE_Harrill_HTTr_Viability_MCF7: CCTE's 6-hour Cell Viability Assessment for the High-Throughput Transcriptomics (HTTr) Platform, in MCF-7 cells cultured in DMEM + 10% fetal bovine serum, Harrill Lab (AID 2284010)
Procedure, shortened: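 Propidium iodide exclusion, imaged by high-content analysis, gauged viability after a six-hour exposure across eight concentrations. Cells were MCF-7 grown in DMEM with 10% fetal bovine serum; fits run in both directions against DMSO.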

[6] = CCTE_Harrill_HTTr_Apoptosis_MCF7: CCTE's 6-hour Apoptosis Assessment for the High-Throughput Transcriptomics (HTTr) Platform, in MCF-7 cells cultured in DMEM + 10% fetal bovine serum, Harrill Lab (AID 2284011)
Procedure, shortened: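 High-content imaging of CellEvent Caspase 3/7 Green signal follows a six-hour exposure, with eight concentrations per chemical. MCF-7 cells grown in DMEM plus 10% fetal bovine serum; activity fitted in both directions against DMSO.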

[7] = CCTE_Harrill_HTTr_CellCount_MCF7: CCTE's Cell Proliferation Assessment for the High-Throughput Transcriptomics (HTTr) Platform, Harrill Lab (AID 2284012; active = hit-call score of the fitted dose curve at least 0.9, where 1 is the maximum;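 note: cells exposed to compound for six hours; intended direction is loss of nuclei count meaning fewer cells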)
Procedure, shortened: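 Cell count from high-content imaging of Hoechst-labeled nuclei serves as viability/growth readout. Chemicals were applied to MCF-7 cells in eight concentrations for six hours, with fitting in both directions relative to DMSO.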

[8] = CCTE_Shafer_MEA_acute_burst_number: CCTE's Neural Acute Assay for Single-Electrode Bursts, Shafer Lab (AID 2284013)
Procedure, shortened: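 Burst totals were derived with adaptive spike detection (8x rms threshold) on filtered signals from rat cortical cultures; change relative to pre-treatment baseline after 40-min compound exposure (0.03-40 uM) was fitted in the negative direction against DMSO.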

[9] = CCTE_Shafer_MEA_acute_burst_duration_mean: CCTE's Neural Acute Assay for Mean Burst Duration, Shafer Lab (AID 2284014);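 note: hits are decreases in mean burst duration relative to DMSO controls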
Procedure, shortened: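 Acute exposure of mature rat cortical networks (DIV 13 or 15) grown on microelectrode arrays to 0.03-40 uM compound. Mean burst duration compared with the 40-min pre-dose baseline over a 40-min post-dose recording at 37 C.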

[10] = CCTE_Shafer_MEA_acute_per_burst_spike_number_mean: CCTE's Neural Acute Assay for Average Number of Spikes Per Burst, Shafer Lab (AID 2284015);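 note: hits are decreases in mean spikes per burst versus baseline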
Procedure, shortened: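 Rat primary cortical neurons on 48-well MEAs (DIV 13 or 15) were treated with 0.03-40 uM compound at 37 C. Mean spikes per burst over 40 min were recorded before and after exposure and expressed as percent change from baseline, relative to DMSO.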

[11] = CCTE_Shafer_MEA_acute_interburst_interval_mean: CCTE's Neural Acute Assay for Mean Interburst Interval, Shafer Lab (AID 2284016);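 note: percent change of mean interburst interval versus each well's own pre-dose baseline; curves fitted for decrease in interburst interval relative to DMSO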
Procedure, shortened: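 Rat primary cortical neurons on 48-well MEAs at DIV 13 or 15 were exposed acutely to 0.03-40 uM. Spikes detected at 8x rms noise, 37 C. Mean interburst interval from 40 min recordings expressed as percent change from 40 min pre-treatment baseline.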

[12] = CCTE_Shafer_MEA_acute_burst_percentage_mean: CCTE's Neural Acute Assay for Percentage of Spikes in a Burst, Shafer Lab (AID 2284017);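 for AC50: curve fitted for loss of signal so potency reflects decreased burst percentage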
Procedure, shortened: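 Primary rat cortical neurons on 48-well MEA plates, treated on DIV 13 or 15 at 0.03-40 uM. Spikes detected at 8x rms noise at 37C; percent change from 40-min baseline to 40-min post-dose recording, fitted versus DMSO.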

[13] = CCTE_Shafer_MEA_acute_per_network_burst_spike_number_mean: CCTE's Neural Acute Assay for Average Number of Spikes in a Network Burst, Shafer Lab (AID 2284019);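 for AC50: curve fitted for loss of signal so actives reduce spikes per network burst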
Procedure, shortened: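 Acute exposure of rat primary cortical networks (DIV 13/15) on MEAs; adaptive spike detection at 8x rms noise, 37 C. Percent change in spikes per network burst after 40 min with compound (0.03-40 uM), negative direction vs DMSO.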

[14] = CCTE_Shafer_MEA_acute_per_network_burst_spike_number_std: CCTE's Neural Acute Assay for Standard Deviation of Number of Spikes in a Network Burst, Shafer Lab (AID 2284020);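 note: fitted for decrease in spike-number SD versus DMSO so actives lower it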
Procedure, shortened: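 Acute MEA exposure, rat cortical neurons, 0.03-40 uM. Per-well % change versus own baseline; DMSO as negative control.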

[15] = CCTE_Shafer_MEA_acute_per_network_burst_electrodes_number_mean: CCTE's Neural Acute Assay for Mean Number of Electrodes in a Network Burst, Shafer Lab (AID 2284021);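 note: curves fitted for decreases only so hits reduce electrodes per burst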
Procedure, shortened: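 Percent change from baseline was computed as mean electrode count per network burst, comparing 40 min recordings before and during compound (0.03-40 uM) exposure. Cultures were rat cortical neurons at DIV 13 or 15, recorded on MEAs at 37 C with an adaptive 8x rms threshold.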

[16] = CCTE_Shafer_MEA_acute_network_burst_percentage: CCTE's Neural Acute Assay for Percentage of Network Bursts, Shafer Lab (AID 2284022);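 note: curves fitted for loss so actives lower network burst percentage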
Procedure, shortened: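 Network burst percentage (spikes in network bursts divided by total spikes) recorded at 37 C over 40 min baseline and 40 min after compound, 0.03-40 uM, in rat cortical cultures at DIV 13 or 15. Analysed as percent change from baseline versus DMSO.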

[17] = CCTE_Shafer_MEA_acute_cross_correlation_HWHM: CCTE's Neural Acute Assay for Cross Correlation at Half Width at Half Maximum, Shafer Lab (AID 2284026);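 note: percent change per well from pre-dose baseline in spike cross-correlogram half width; hits are a decrease in cross-correlogram half width relative to DMSO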
Procedure, shortened: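 Per-well percent change in cross-correlogram half width at half maximum, derived from 40-min recordings before and after compound (0.03-40 uM) at 37 C. Cultures were rat cortical neurons, DIV 13 or 15, with adaptive spike detection at 8x rms.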

[18] = CCTE_Shafer_MEA_acute_synchrony_index: CCTE's Neural Acute Assay for Synchrony, Shafer Lab (AID 2284027);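 note: network synchrony index of spontaneous spiking in primary rat cortical neurons on MEAs; fitted for loss of signal so actives lower synchrony relative to DMSO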
Procedure, shortened: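 The synchrony index is taken as percent change per well between a 40 min baseline and a 40 min recording with compound (0.03–40 uM), at 37C. Rat cortical cultures on multiwell MEAs at DIV 13 or 15, spike threshold 8× rms noise.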

Measured: AC50

Cc1[nH]cnc1C[C@H]1CCc2c(C)c3ccccc3n2C1=O
active: [3] 4.12 µM | [4] 4.13 µM | [12] 9 µM | [15] 17.8 µM | [16] 24.2 µM | [17] 30.7 µM | [18] 8.89 µM
inactive: all other assays above

CC(C)=CCC/C(C)=C/CO
inactive: [1] | [5] | [6] | [7]

CCOc1cccc(-n2cc(C(=O)N3CCN(c4cc(C(=O)O)c5ccccc5c4)CC3)nc2-c2ccc(C)cc2)c1
inactive: [1] | [5] | [6] | [7]

CC(C)=CCCC(C)=CC=O
not listed: [2] | [7]
inactive: all other assays above

COc1cccc(-c2ccc(/C=C\CN3CCCCCC3)cc2Cl)c1
active: [3] 3.65 µM | [4] 3.65 µM | [12] 1.34 µM | [13] 3.94 µM
not listed: [2]
inactive: all other assays above

CC(C)c1cccc(C(C)C)c1N1C(=O)c2ccc(O)cc2C1=O
inactive: [1] | [2] | [5] | [6] | [7]

Cc1ccc(N)cc1O
inactive: [2]
active: [1] 39.1 µM

O=c1[nH]c2ccc(S(=O)CCN3CCC(Cc4ccc(F)cc4)CC3)cc2o1 (centres undefined)
inactive: [1] | [5] | [6]

Fc1ccccc1[C@@H](F)COC1CCC(Nc2ncnc3[nH]ncc23)CC1 (some centres undefined)
inactive: [1] | [2] | [5] | [6] | [7]

Cc1c(-c2cccnc2)c2ccccc2n1CCCCC(=O)O
inactive: [1] | [2] | [5] | [6] | [7]

O=P(OC(CCl)CCl)(OC(CCl)CCl)OC(CCl)CCl
active: [11] 24 µM | [12] 23.1 µM | [17] 23.5 µM | [18] 23 µM
inactive: [3] | [4] | [5] | [6] | [7] | [8] | [9] | [10] | [11] | [12] | [13] | [14] | [15] | [16] | [17] | [18]
